TEAD-YAP block – TEAD-YAP interaction inhibition | HEK-TIYL cells, TEAD-Gal4/YAP UAS-luciferase luminescence | inhibition, % at 9.12 µM | 1.4% of 640,000 active | AID 1259422; in the data active = inhibition above about 32%;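 note: 0% = median of test compound wells and 100% = reference inhibitor wells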
MITF primary – human MITF inhibition, primary screen. O75030. 0.91% of 650,000 active. inhibition, % at 2.6 µM. AID 1259374. AlphaScreen MITF homodimerization, bead proximity signal; in the data active = inhibition above about 50%;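 note: 0% = vehicle wells with protein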
GPR151 ag – activates the human receptor GPR151; PathHunter beta-arrestin GPR151 cells, luminescence; 1% of 650,000 active; activation, % at 11.2 µM; in the data active = activation above about 4.9%;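 note: 0% = median of compound wells and 100% = cells with positive control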
FBW7 activator – human FBW7 E3 ligase activation, primary screen. Q969H0. AlphaScreen FBW7–phospho-cyclin E peptide binding, activator screen. normalized activity (activation), % at 26.1 µM. 0.13% of 650,000 active; in the data active = normalized activity above about 1.9%;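 note: purified mutant Fbw7 with reduced substrate affinity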
MITF confirm – confirmation of human MITF inhibitors; shares compounds with MITF primary; AlphaScreen MITF homodimerization, biotin/His-MITF beads; inhibition, % at 2.6 µM; 16% of 4,700 active;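 active = inhibition above a cutoff derived from the DMSO control wells, cut at about 28% in these data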;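 note: 0% = MITF dimer wells with DMSO only; inhibitors lower the bead chemiluminescence by keeping MITF from dimerizing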
AlphaScreen DR – AlphaScreen optical interference, dose response counter-screen | shares compounds with MITF primary | AID 1259373 | AlphaScreen optical interference counterscreen, cell-free | IC50, µM | 6% of 480 active; call rule not given here
AS interf ctr – AlphaScreen optical interference, counter-screen; shares compounds with MITF primary; LysRS AlphaScreen counterscreen, signal interference, triplicate; inhibition, % at 2.6 µM; 7.6% of 4,700 active; AID 1259376;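 active = inhibition above a cutoff derived from the DMSO control wells, cut at about 30% in these data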
An asterisk follows results filed as active; nt = not tested or not shown. Hits are enriched below; roughly 3.5% of the tested compounds scored in any of these assays.

SMILES	TEAD-YAP block	MITF primary	GPR151 ag	FBW7 activator	MITF confirm	AS interf ctr	others
NC1(C(Cl)(Cl)Cl)Oc2ccccc2O1	-7	84*	0	-1	114*	25	AlphaScreen DR=>6.5
CCOC(=O)c1c(-c2ccc(F)cc2)csc1NC(=O)CN1CCN(CC)CC1	9	63*	-1	0	5	14
CNC(=O)/C(C#N)=C/c1c(Oc2cccc(C)c2C)nc2ccccn2c1=O	28	9	-3	0	nt	nt
Cc1ccc(C(c2ccc(C)o2)c2ccccc2N)o1	0	67*	1	0	3	6
CCc1ccc(CN2CCN(C3CCCC(C)C3)CC2)cc1 (configuration not stated)	-3	64*	-2	0	0	-1
COc1cc(-c2cn[nH]c2)cc2c(=O)[nH]c(C(N)c3ccc(Cl)cc3)nc12 (configuration not stated)	29	7	0	0	nt	nt
Cc1ccc(NC(C)C(=O)N/N=C/c2cc([N+](=O)[O-])ccc2O)cc1 (configuration not stated)	17	21	1	0	nt	nt
COc1cc2c(cc1CN1CCN(C(=O)c3cc(OC)c(OC)c(OC)c3)CC1)OCO2	5	53*	0	0	12	9
CCOc1cc(CN2CCN(C3CC4CCC3C4)CC2)ccc1OC (configuration not stated)	6	69*	0	0	-20	-2
CC(=C/C(=O)O)/C=C/c1ccoc1	9	75*	0	-1	57*	10	AlphaScreen DR=>9.7
Cc1sc(NC(=O)c2ccc3ccccc3c2)c(C#N)c1C	-1	3	-1	0	nt	nt
Cc1ccc2nc(SCC(=O)N3C(C)CCCC3C)[nH]c2c1 (configuration not stated)	-4	17	0	0	nt	nt
COc1ccc2nc(-c3ccco3)c(-c3ccco3)nc2c1	-1	52*	-2	0	66*	19	AlphaScreen DR=>5.8
C=CCOC(=O)C1=C(C)NC(SCC(=O)Nc2cc(Cl)ccc2C)=C(C#N)C1c1ccc(O)c(OC)c1 (configuration not stated)	-11	-14	1	0	nt	nt
Cc1sc(NC(=O)CN(Cc2ccc(F)cc2)C(=O)C(C)(C)C)c(C(N)=O)c1C	7	68*	1	0	8	13
CC(=O)CC(=O)Nc1ccnn1-c1ccccc1	1	-17	-1	0	nt	nt
O=C(O)c1cc(N=Cc2nc(-c3ccc(Cl)cc3)oc2O)ccc1O	-1	11	1	0	nt	nt
C=COCCCNc1ncnc2sc(-c3ccccc3)cc12	6	61*	-1	0	7	8
COc1cc(CN2CCN(Cc3cccc(Cl)c3)CC2)cc2c1OCO2	-7	49	-1	0	nt	nt
COC(=O)C1=CN(C2CCCC2)C=C(C(=O)OC)C1c1ccc(Cl)c([N+](=O)[O-])c1	7	9	1	0	nt	nt
COc1ccc(N(C2=NCCCS2)S(=O)(=O)c2ccc(OC)cc2)cc1	5	56*	0	0	-12	-4
c1ccc(COc2ccc(OCCCN3CCNCC3)cc2)cc1	58*	62*	1	0	1	5
CCOC(=O)c1ccccc1NC(=O)c1ccc(C)o1	1	-3	0	0	nt	nt
O=C(C1CCN(Cc2cccnc2)CC1)N1CCN(C/C=C/c2ccccc2)CC1	16	58*	1	0	9	9
O=C(CN1C(=O)NC2(CCCCCC2)C1=O)NC(=O)NCc1ccco1	-4	70*	-1	0	71*	12	AlphaScreen DR=>7.2
SMILES	TEAD-YAP block	MITF primary	GPR151 ag	FBW7 activator	MITF confirm	AS interf ctr	others
O=[N+]([O-])c1ccccc1CN1CCC(N2CCc3ccccc3C2)CC1	6	71*	-2	0	13	27
Cc1ccc2nc(/N=C/c3cc([N+](=O)[O-])cc([N+](=O)[O-])c3O)sc2c1	21	51*	-3	0	-3	2
CCC(C)N(C(=O)c1cc2ccccc2oc1=O)C(C)CC (configuration not stated)	5	-3	1	0	nt	nt
Cc1ccc(Oc2ccc(OCC(=O)NCC3CCCO3)cc2)cc1 (configuration not stated)	16	75*	0	0	0	11
COc1cc(CN2CCN(Cc3ccccc3C)CC2)cc(OC)c1OC	-7	64*	3	0	-7	0
CC(=O)NC1(c2ccccc2F)CCN(C(=O)CCC(=O)O)CC1	3	77*	-1	0	4	16
CC(=O)NS(=O)(=O)c1ccc(NC(=O)c2ccc([N+](=O)[O-])o2)cc1	12	64*	3	0	40*	-5	AlphaScreen DR=>6.6
COc1ccc(/C=N/NC(=O)COc2ccc(C)cc2)cc1O	-6	7	0	0	nt	nt
Cc1ncc(CO)c(/C=N/Nc2nc3ccccc3o2)c1O	11	65*	-1	-1	19	47*
CC[C@@H]1NC(=O)[C@H]2CN(C(=O)c3ccccc3OC)CCN2C1=O	7	18	-1	0	nt	nt
COc1ccc(-n2cccc2/C=C2\NC(=O)N(CC(=O)Nc3ccccc3)C2=O)cc1	-3	9	2	0	nt	nt
Cc1ccccc1-c1nc(CSCC(=O)N2CCOCC2)c(C)o1	12	-3	1	0	nt	nt
COc1ccccc1CN1CCN(Cc2ccccc2C(F)(F)F)CC1	9	70*	-2	0	-7	1
CC1=C(C(=O)N2CCOCC2)C(c2ccc(C)cc2)NC(=S)N1 (configuration not stated)	-8	70*	-1	0	9	16
O=C(CN1C(=O)c2ccccc2C1=O)Nc1nc(-c2cccs2)c(C(=O)C(F)(F)F)s1	1	1	2	0	nt	nt
COCCn1c(C)cc(C(=O)COC(=O)c2cccc(Oc3ccccc3)c2)c1C	-13	0	-1	0	nt	nt
CCn1c(SCC(=O)Nc2ccc(OC)cc2)nnc1-c1cccs1	10	5	1	0	nt	nt
COc1ccc(-c2ccc(C(=O)NCc3ccco3)c(N(C)C)n2)cc1	-5	-11	-1	0	nt	nt
CNc1nc(-c2ccccn2)nnc1-c1ccccc1	-6	108*	-1	0	107*	98*
CCN1CCN(CC(=O)c2ccco2)CC1	-2	70*	-1	0	15	16
CC(=O)N1CCN(Cc2ccccc2)CC1C(=O)N1CCCC1 (configuration not stated)	5	-4	3	0	nt	nt
O=[N+]([O-])c1ccccc1S(=O)(=O)N1CCN(C2CCCCC2)CC1	0	51*	-1	0	10	17
C=CCOc1ccc(/C=N/Nc2nc3ccccc3[nH]c2=O)cc1OC	-15	-2	0	0	nt	nt
COCCNC1CCN(c2ccc(NC(=O)c3cccc(Cl)c3)cc2)CC1	-79	5	0	0	nt	nt
CCN1C(=O)C(=Cc2ccc(-c3cccc(C(=O)O)c3)o2)C(=O)N(CC)C1=S	0	47	-1	0	nt	nt
